# Compounds with a hit are over-represented: about 21% of the library has one in this group of screens.
# Pf growth 96h: Primary qHTS for delayed death inhibitors of the malarial parasite plastid, 96 hour incubation; P. falciparum luciferase reporter growth, 96 h; Potency, µM (top dose mostly 28.7 µM), without a hit: top-dose activity change, negative = inhibition, actives largely listed as inhibitors; 320,000 compounds, 6.9% hits; active means well fitted inhibition curve with a large enough effect; inconclusive means small, poorly fitted or top-dose-only effect, or another doubt; inactive means no such curve, though single readings can be large or run the other way; further: potency means the concentration at half of the fitted maximal effect; on the % scale 0 is the no-effect control and ±100 the full control effect
#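 Two parasite generations (96 h, 37 C, 5% CO2) of compound exposure in infected erythrocytes (0.05% parasitemia, 2% hematocrit). Luciferase-reporter P. falciparum; decreased luminescence indicates inhibited growth, aimed at apicoplast-acting delayed death.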
# NS1 function inh: qHTS Assay for Inhibitors of Influenza NS1 Protein Function; AID 2326, 2010; Potency, µM (titrated, usually from 46.1 µM), without a hit: top-dose activity, positive = more growth; 270,000 compounds, 0.4% hits; further: potency means the concentration at half of the fitted maximal effect; actives are rising curves; nearly all actives have a fitted effect of over 50% in size
#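 Growth recovery, yeast-based: influenza A NS1 expressed in S. cerevisiae causes slow growth, and suppressors are detected by OD600. The parent strain without NS1 is used as positive control.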
# CHX counter: Cycloheximide Counterscreen for Small Molecule Inhibitors of Shiga Toxin; cell reporter, cycloheximide protein synthesis inhibition counterscreen; max response, %; AID 2314, 2010; 300,000 compounds, 12% hits; in the data active means max response mostly above about 13%, no sharp cut-off; inactive means mostly below about 14%; further: read at 38.3 µM for the half of the compounds with a filed dose; 0% is about no effect
# Pf growth 48h: Primary qHTS for delayed death inhibitors of the malarial parasite plastid, 48 hour incubation. P. falciparum luciferase growth in erythrocytes, 48 h. Potency, µM (highest dose often 28.7 µM), for the others: top-dose activity change, negative = inhibition, actives largely listed as inhibitors. 310,000 compounds, 5.9% hits; active means well fitted inhibition curve with a large enough effect; inconclusive means small, poorly fitted or top-dose-only effect, or another doubt; inactive means no such curve, though single readings can be large or run the other way; further: potency means the concentration at half of the fitted maximal effect; on the % scale 0 is the no-effect control and ±100 the full control effect
#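 Luminescence readout; reporter = integrated firefly luciferase in P. falciparum. RBC culture at 2% hematocrit, 0.1% parasitemia final, 37 C/5% CO2; decreased signal taken as growth inhibition.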
# Shiga inhibitor: A qHTS for Small Molecule Inhibitors of Shiga Toxin; 290,000 compounds, 9.2% hits; inhibition, % at 38.7 µM; Vero cells, Shiga toxin protein synthesis inhibition reporter; in the data active means inhibition mostly above about 28%, no sharp cut-off; inactive means mostly below about 43%; further: 0% is about no effect
# SARS PLpro yeast: qHTS of Yeast-based Assay for SARS-CoV PLP; 330,000 compounds, 0.19% hits; S. cerevisiae expressing SARS-CoV PLpro, growth rescue; Potency, µM (highest dose often 32.9 µM), without a hit: top-dose activity, positive = growth rescue, hits mostly activators; further: potency means the concentration at half of the fitted maximal effect; 0% is about no effect; nearly all actives have a fitted effect of over 55% in size
# Starred values were filed as active, the others as inactive; ? = inconclusive; / = not tested or not shown; [ ] = dose if it differs, or a comment. Unless noted, the call rests on the fitted dose curve.
SMILES,Pf growth 96h,NS1 function inh,CHX counter,Pf growth 48h,Shiga inhibitor,SARS PLpro yeast
CCOc1ccccc1NC(=O)C1CCN(c2nc(-c3ccc(OC)cc3)no2)CC1,-12%,11%,-3,14%,-2,-2%
COc1ccc(CC(=O)O/N=C(\N)Cc2cccc3ccccc23)cc1OC,278%,1%,2,10µM*,-3,-21%
CC(C)(C)NS(=O)(=O)c1ccc(CCC(=O)N2CCCC2)cc1,30%,-1%,8,?,-6,1%
COc1ccc(C/C(C)=N/NC(=S)Nc2ccc(Cl)cc2)cc1,32%,-1%,-2,35%,1,2%
CCN(CC)C(=O)CSc1nc2ccccc2c(=O)n1-c1cccc(OC)c1,/,-2%,-1,?,2,-2%
COc1ccccc1NC(=O)c1ccccc1-c1ccccc1C(=O)O,19%,5%,-3,8%,2,4%
CCC(C)c1ccc(S(=O)(=O)N2CCN(S(=O)(=O)c3ccc(NC(C)=O)cc3)CC2)cc1 (configuration not stated),?,14%,-4,-8%,8,11%
O=C(CCCC(=O)c1ccc(O)cc1)c1ccc(O)cc1,-16%,/,/,43%,/,7%
Cc1ccc2c(c1)-c1ncc(C(=O)c3cc(Br)ccc3O)cc1CO2,?,0%,-4,1.7µM*,1,-2%
Oc1ccc(Nc2nc(-c3ccc(Cl)cc3)nc3ccccc23)cc1,/,/,-3,/,2,/
COc1cccc(/C=C/C(=O)OCC(=O)Nc2cccc(S(=O)(=O)N(C)C)c2)c1,?,/,15*,3%,6,0%
COc1cc2c(cc1NS(=O)(=O)N1CCCCC1)oc1ccccc12,/,17%,4,5%,-19,-22%
COc1ccc(C2=C(Nc3ccc(C)cc3)c3ccccc3C2=O)cc1,-15%,11%,1,0.83µM*,-13,-5%
CNC(=S)NCc1ccc2[nH]c3c(c2c1)CCCC3,56%[1.15 µM],17%,12,11%,9,1%
COc1ccc(Nc2cc3n(c(=O)n2)CCc2cc(OC)c(OC)cc2-3)cc1,?,8%,17,?,27,1%
Cc1ncsc1CCC(=O)N1CCCC(Nc2ccc(F)c(F)c2)C1 (configuration not stated),12µM*,5%,1,0%,-13,-1%
Cc1ccc(-n2c(N)c(C(=O)Nc3c(C)n(C)n(-c4ccccc4)c3=O)c3nc4ccccc4nc32)cc1C,?,27%,-3,10µM*,-1,14%
Cn1c(C(=O)NCC2CCCO2)cc2c(=O)[nH]c3ccccc3c21 (configuration not stated),?,-7%,5,4%,9,14%
CCC1(c2ccc(F)cc2)NC(=O)N(CC(=O)N2CCN(C(=O)c3cccs3)CC2)C1=O (configuration not stated),-15%,/,/,-12%,/,-2%
COc1cccc2cc(C(=O)OC3CCN(C)CC3)c(=O)oc12,12µM*,4%,1,5%,-9,4%
CC(=O)n1cc(N(C(=O)CCl)c2ccc(C)cc2)c2ccccc21,?,-5%,22*,?,4,-2%
COCCn1c(-c2cccc([N+](=O)[O-])c2)nc2c1c(=O)[nH]c(=O)n2Cc1ccccc1,12µM*,3%,1,?,-6,10%
CC(=O)NNc1cccc(Cl)n1,0%,?,6,16%,6,3%
Cc1ccc(-c2noc(CCC(=O)NC3CCCc4ccccc43)n2)cc1 (configuration not stated),1.7µM*,-8%,1,-23%,-5,1%
Cc1c(Br)c([N+](=O)[O-])nn1CC(=O)Nc1cccc2nonc12,43%,/,12,?,-7,-2%
SMILES,Pf growth 96h,NS1 function inh,CHX counter,Pf growth 48h,Shiga inhibitor,SARS PLpro yeast
COc1ccc(-c2nnc(SCC(=O)Nc3nc4ccccc4s3)n2C)cc1,/,1%,2,0%,-13,1%
O=C(Nc1nc(COc2ccccc2)cs1)C12CC3CC(CC(C3)C1)C2,?,-8%,19,/,27,?
C[C@H](NC(=O)C1CCN(S(=O)(=O)c2ccccc2)CC1)C(=O)NCc1ccc(Cl)cc1Cl,?,-10%,7,15%,4,3%
O=C(Nc1ccc(Br)cc1)c1cc(Br)cc(Br)c1O,-12%,/,42*,?,93*,/
O=C(CCN1CCOCC1)NNC(=O)c1ccc(Cl)c([N+](=O)[O-])c1,/,/,/,/,/,2%
Cc1ccc(/C(C#N)=C\c2cn(C)c3ccccc23)cc1,/,-36%,19*,-26%,25*,-14%
CC(C)CC(C(=O)Nc1ccccc1)N1C(=O)C2C3C=CC(C3)C2C1=O (configuration not stated),-5%,0%,-1,-1%,-2,-1%

# From PubChem
